FLuc modulator: counter-screen for miR-21 project: firefly luciferase inhibitors or activators. P08659. purified FLuc, Km substrates, luminescence inhibition. Potency, µM (titrated, usually from 57.5 µM), for inactives: at the highest dose activity change, negative = inhibition, usual class: inhibitors. hit rate 6.9% among 360,000. AID 588342;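 also: plate controls were vehicle for no effect and reference inhibitor for full effect; nearly all actives have a fitted effect of over 55% in size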
Target sequence (P08659 whole entry, looked up): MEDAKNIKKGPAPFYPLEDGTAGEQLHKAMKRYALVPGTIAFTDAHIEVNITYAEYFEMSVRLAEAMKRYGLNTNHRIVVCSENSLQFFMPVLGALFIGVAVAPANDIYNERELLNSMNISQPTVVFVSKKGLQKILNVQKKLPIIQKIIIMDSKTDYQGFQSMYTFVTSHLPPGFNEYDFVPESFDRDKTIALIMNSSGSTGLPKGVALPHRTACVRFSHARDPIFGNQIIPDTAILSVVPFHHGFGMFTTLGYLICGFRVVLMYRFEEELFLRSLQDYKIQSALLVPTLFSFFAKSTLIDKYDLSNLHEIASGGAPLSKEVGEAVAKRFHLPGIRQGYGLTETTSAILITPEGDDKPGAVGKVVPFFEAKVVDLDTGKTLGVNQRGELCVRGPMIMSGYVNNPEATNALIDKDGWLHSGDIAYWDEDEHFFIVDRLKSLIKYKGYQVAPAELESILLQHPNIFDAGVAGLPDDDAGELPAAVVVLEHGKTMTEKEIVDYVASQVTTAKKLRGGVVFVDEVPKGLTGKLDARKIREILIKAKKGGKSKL
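Purified P. pyralis luciferase (10nM final) with 10uM D-luciferin and 10uM ATP (Km levels) in 50mM Tris acetate pH 7.5, 10mM Mg acetate, 0.01% Tween-20, 0.05% BSA; qHTS 6-point titration, ~60 µM downward; luminescence read.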
Rab9 prom act: Rab9 promoter activation | AID 485297 | hit rate 2.8% among 320,000 | Huh7 Rab9 promoter-luciferase reporter, luminescence, 24 h | Potency, µM (top dose mostly 9.22 µM), without a hit: at the top dose activation, negative = inhibition, actives largely listed as activators; also: % of control where 0% means no effect; nearly all actives have a fitted effect of over 60% in size
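Measured in stably transfected Huh7 cells bearing a Rab9 promoter–luciferase construct: 24 h compound treatment at 37 °C, followed by luminescence detection.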
SMN2 splice up: SMN2 splice variant enhancement; HEK293 SMN2-luciferase splicing reporter, luminescence, 30-36 h; Potency, µM (series often up to 46.1 µM), for inactives: top-dose activity change, positive = activation, hits mostly activators; hit rate 2.8% among 210,000; AID 1458; also: % of control where 0% means no effect; nearly all actives have a fitted effect of over 55% in size
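qHTS luciferase splicing reporter: luminescence rises when SMN2 exon 7 is included in transfected HEK293 cells. Compound exposure lasted 30-36 h at 37C, with 4.5 mM final sodium butyrate as control, followed by a ONE-Glo read.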
NPC1 promoter act: NPC1 promoter activation | Huh7 NPC1 promoter luciferase reporter, 24 h | Potency, µM (top dose mostly 9.22 µM), for the others: at the top dose activation, actives largely listed as activators | hit rate 2.4% among 320,000; also: % of control where 0% means no effect; nearly all actives have a fitted effect of over 60% in size
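NPC1 promoter–luciferase Huh7 cells; 24 h compound; luminescence.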
ELG1 genotoxic: genotoxicity induction in ELG1-luciferase HEK293T cells; HEK293T ELG1-luciferase reporter, luminescence, 16 h; hit rate 1.3% among 330,000; Potency, µM (series often up to 46 µM), inactives show at the highest dose activity change, positive = activation, hits mostly activators; also: % of control where 0% means no effect; nearly all actives have a fitted effect of over 60% in size
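Quantitative HTS format in 1536-well plates. HEK293T ELG1-luciferase reporter cells receive test compound and are incubated 16 hr at 37 °C, 5% CO2; ONE-Glo added, 30 min room temperature, then luminescence read.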
* = called active by the depositor; ? = inconclusive; nt = no result shown; [ ] = dose if it differs, or a comment. Only some compounds are listed: those with a hit (about 7.4% of all), similar ones and a draw of the others. Calls follow the shape of the dose curve; as a rule, active = well fitted curve in the direction sought with a large enough effect; inconclusive = small, poorly fitted or top-dose-only effect, or another doubt; inactive = no such curve, though single readings can be large; an effect the other way counts as inactive or inconclusive. Potency is read from the fitted curve at half-maximal effect.

SMILES | FLuc modulator | Rab9 prom act | SMN2 splice up | NPC1 promoter act | ELG1 genotoxic
Cc1ccc(-c2ocnc2C(=O)Nc2ccccc2NC(=O)c2ccccn2)cc1 | 15µM* | 1% | nt | 0% | -19%
Cc1ccc2nc(NC(=O)CSCC(=O)OCC(=O)c3ccccc3)sc2c1 | 17µM* | -32% | -26% | -21% | 4%
C/C(=C1/C(=O)N(c2ccc([N+](=O)[O-])cc2)N=C1c1ccccc1)N(C)C | 3% | 21% | -32% | ? | -4%
C/C(=N\Nc1ccccn1)c1ccc(OC(F)F)cc1 | 15µM* | 26% | 21% | 10% | ?
O=C(NCc1cccc(Cl)c1)NCc1noc2ccccc12 | -11% | nt | nt | nt | nt
Cc1cccc(NC(=O)/C(C#N)=C\c2cccnc2)c1 | ? | -2% | -12% | 0% | -2%
O=C(Nn1cnnc1)c1cc2c(s1)CCCCC2 | 6.7µM* | 18% | ? | 15% | ?
CC(C)C(=O)Nc1ccc(NC(=O)c2ccc3c(c2)OCO3)cc1 | -5% | 9% | nt | 5% | ?
O=C(c1cc2ccccc2oc1=O)N1CCOCC1 | 12µM* | ? | nt | ? | ?
CCCCC/C=C\C\C=C/C=C/C=C/[C@@H](SCC(N)C(=O)NCC(=O)O)[C@@H](O)CCCC(=O)O (stereo not given in full) | nt | nt | -7% | nt | nt
O=C(NC(=S)NCCN1CCOCC1)c1ccc(F)cc1 | 1% | -3% | ? | -1% | -1%
CCc1ccccc1NC(=O)c1ccc2c(c1)nnn2C1CCCC1 | -9% | nt | nt | nt | nt
CCc1ccc(C(=O)CN2C(=O)NC3(CCOc4ccccc43)C2=O)s1 (stereo not given) | 17µM* | 1% | nt | -3% | 1%
Cc1ccccc1Nc1cc(C(=O)NCc2cccs2)c2ccccc2n1 | ? | nt | 1% | nt | nt
COc1ccc(OCCn2c(=O)sc3ccccc32)cc1 | 19µM* | ? | ? | ? | ?
CCS(=O)(=O)c1ncc(N(Cc2ccco2)Cc2ccccc2F)c(C(=O)Nc2cccc(Cl)c2)n1 | -2% | nt | nt | nt | nt
COC(=O)[C@@]1(Cc2ccc(OC)cc2)[C@H]2c3cc(C(=O)N(C)C)n(Cc4ccc(C)c(F)c4F)c3C[C@H]2CN1C(=O)c1ccccc1 | nt | nt | -42% | nt | nt
N[C@H](C(=O)O)[C@@H]1[C@@H](C(=O)O)C1(F)F | nt | nt | -11% | nt | nt
CC1CCN(S(=O)(=O)c2ccc3c(c2)oc(=O)n3CC(=O)NCc2ccc(F)cc2)CC1 | ? | nt | -79% | nt | nt
COc1ccc(NC(=O)c2ccc(Cc3ccc(C)cc3)o2)cc1 | 15µM* | 8% | -17% | 8% | 0%
CCCNC(=O)c1cc(-c2ccc(Br)cc2)on1 | ? | 2.2µM* | ? | 2.2µM* | ?
O=C(Nc1ccncc1)C1COc2ccccc2O1 (stereo not given) | -3% | -5% | nt | 1% | -4%
CCCn1ncc2c(Nc3ccc(C)c(C)c3)ncnc21 | 24µM* | ? | nt | 3.5µM* | ?
Cc1cc(C)nc(Nc2nc3ccccc3[nH]2)n1 | ? | ? | 13µM* | ? | ?
COc1cccc(NC(=O)c2cc3cccc(OC)c3o/c2=N\O)c1 | 0.54µM* | 0.71µM* | nt | 2.8µM* | ?
SMILES | FLuc modulator | Rab9 prom act | SMN2 splice up | NPC1 promoter act | ELG1 genotoxic
COC(=O)CC1Oc2ccccc2-n2cc(-c3ccc(Cl)cc3)nc21 (stereo not given) | 4% | nt | ? | nt | nt
O=C(N/N=C/c1ccc2ccccc2c1)c1ccc(COc2ccc3c(c2)CCC3)o1 | 2.7µM* | ? | ? | ? | ?
O=C(Nc1nc2ccccc2n1CCN1CCOCC1)c1cccc([N+](=O)[O-])c1 | nt | -2%[46.1 µM] | nt | 2%[46.1 µM] | nt
Fc1ccccc1C1CC(c2ccco2)=Nc2ccccc2S1 (stereo not given) | 21µM* | 20% | nt | 30% | ?
Cn1c(=O)c2c(ncn2CC(=O)Nc2cccc(Cl)c2Cl)n(C)c1=O | -3% | nt | -3% | nt | nt
CCOc1ccccc1CN1CCc2nc(N3CCN(c4ccccc4F)CC3)ncc2C1 | 0% | nt | nt | nt | nt
Cc1oc(-c2ccc3c(c2)OCCO3)cc1C(=O)O | 2.4µM* | -39% | -36% | -34% | -12%
CN(CCO)Cc1ncccc1O | nt | nt | -3%[9.22 µM] | nt | nt
C=CCNC(=O)c1cnn(-c2ccccc2)c1-c1ccccc1 | -2% | -1% | nt | -2% | -5%
Cc1nc2sc(C(=O)Nc3ccccc3)c(N)c2c(C)c1[N+](=O)[O-] | ? | 4.5µM* | ? | 3.2µM* | 7.3µM*
CCOc1ccc(N2C(=O)N(Cc3c(F)cccc3Cl)c3ccccc3S2(=O)=O)cc1 | 4% | nt | nt | nt | nt
Cc1cc(=O)[nH]c(N/N=C/c2ccc(C)o2)n1 | -5% | -11% | -16% | 0% | 5%
O=C(C[n+]1ccccc1)c1ccc(-c2ccccc2)cc1 | 4% | -5% | nt | -1% | -14%
Cc1ccc(-c2nc(CSc3nnc(C)n4c3cc3occc34)c(C)o2)cc1 | -1% | nt | nt | nt | nt
O=C(OCC(=O)c1ccc(Cl)s1)c1ccccn1 | 7.6µM* | 0% | 5% | 0% | -1%
Cc1ccsc1C(=O)N/N=C/c1ccc2c(c1)OCO2 | 1.5µM* | 0.63µM* | 2.5µM* | 0.71µM* | 2.3µM*
CCC(=O)N1c2ccc(S(=O)(=O)CCC(=O)Nc3ccc(Br)c(C)c3)cc2CC1C (stereo not given) | ? | nt | -17% | nt | nt
O=C(N/N=C/c1cc2c(cc1Br)OCO2)c1c[nH]c2ccccc12 | 9.5µM* | 2.5µM* | 11µM* | 2.5µM* | 8%
O=C(/C=C\Nc1ccc(Cl)cn1)c1ccc(Br)cc1 | ? | 2.5µM* | 11µM* | 2µM* | ?
COc1ccc(S(=O)(=O)n2nc(C)c(S(=O)(=O)N3CCCCCC3)c2C)cc1OC | -9% | nt | nt | nt | nt
Clc1ccc(-c2csc(Nc3ccccc3)[n+]2Cc2ccco2)c(Cl)c1 | 12µM* | 2.8µM* | -47% | ? | 10%
O=C(c1cccs1)c1ccc(-c2cccs2)s1 | 0.3µM* | 0.5µM* | ? | ? | ?
COc1ccc(S(=O)(=O)c2c(Nc3ccccc3F)sc(C(=O)c3cccc(OC)c3)c2N)cc1 | -2% | nt | nt | nt | nt
COc1cc(/C=N/Nc2ccccn2)ccc1OCC(C)C | 2.7µM* | ? | ? | ? | 15%
COc1ccc(NC(=O)Cn2c(=O)n(CCc3ccccc3)c(=O)c3c4c(sc32)CCCC4)cc1 | -1% | nt | -5% | nt | nt
CCOc1ccc(NC(=O)CSc2nc3ccsc3c(=O)n2C(C)CC)cc1 (stereo not given) | 3% | nt | nt | nt | nt
COCC(=O)C(C(=O)OC)[C@H](CCc1ccccc1)NC(=O)OC (stereo not given in full) | nt | nt | 1% | nt | nt
CCC(=O)c1ccc(O)cc1 | 5% | -2% | -17% | -2% | 2%
O=C(O)CC(CC(=O)O)C(=O)O | nt | nt | -16%[9.22 µM] | nt | nt
CC(=O)Nc1cc(-c2ccccc2)ccc1O | -13% | 15% | 7% | 5% | -2%

Screening data as filed in PubChem BioAssay.
